# Bioassay records from PubChem.
# The entries come from a sample that favours hits as a whole.
# IMPase cell inh = qHTS Assay for Identifying the Cell-Membrane Permeable IMPase Inhibitors | Inositol monophosphatase 1 (Rattus norvegicus), P97697 | CHO-M1 cells, IP1 accumulation, HTRF TR-FRET ratio | inhibition (IP1 accumulation), % at 46.1 µM | 120,000 tested, under 10 active | AID 901, 2007; active = well fitted curve in the direction sought with a large enough effect in the signal ratio, not every such curve was filed as active; inconclusive = small, poorly fitted or top-dose-only effect, or a change in a side signal; inactive = no such curve, though single readings can be large or run the other way; the % refers to the signal ratio;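 note: cells stimulated with carbachol in lithium chloride buffer; higher means more IMPase inhibition seen as more IP1 and lower FRET ratio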
# Target sequence (P97697 whole entry, looked up): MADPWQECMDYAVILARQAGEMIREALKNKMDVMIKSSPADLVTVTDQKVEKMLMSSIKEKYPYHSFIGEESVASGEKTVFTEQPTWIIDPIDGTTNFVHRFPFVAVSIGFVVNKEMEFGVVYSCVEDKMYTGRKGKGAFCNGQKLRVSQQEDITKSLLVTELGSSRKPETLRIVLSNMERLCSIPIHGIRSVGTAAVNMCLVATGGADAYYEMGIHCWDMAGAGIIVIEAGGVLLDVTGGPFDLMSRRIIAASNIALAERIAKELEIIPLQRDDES
#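 Elevated IP1 in lysates lowers TR-FRET signal (665/620 ratio and 620 channel reported). Cells were CHO-M1, given carbachol (50 uM as added) plus 50mM LiCl, pH 7.4, 30 min, 37C; compounds titrated up to 46 uM; AC50 by Hill equation.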
# Imprint erasure = qHTS Assay for Compounds that Induce Erasure of Genomic Imprints; mouse ES Peg3-LacZ reporter, beta-gal luminescence, 40 h; Potency, µM (titrated, usually from 60.7 µM), usual class: activators; 0.02% of 110,000 active; AID 1948, 2009
#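 Imprint erasure is scored as LacZ activity from the silenced maternal Peg3 allele in feeder-free female ES cells cultured 40 h with LIF. Luminescence is normalized to in-plate negative controls and fitted to the Hill equation.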
# p53ts 32C tox = qHTS Screen for Compounds that Selectively Target Cancer Cells with p53 Mutations: Cytotoxicity of p53ts Cells at the Permissive Temperature; H1299-p53A138V at 32C, ATP luminescence viability, 24 h; Potency, µM (doses to about 46.1 µM), hits mostly cytotoxic; 0.93% of 130,000 active; AID 924, 2007; note: nearly all actives have a fitted effect of over 55% in size
#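 Viability by ATPlite luminescence after 24 h compound treatment (up to 46 uM) at the permissive 32C. Cells are H1299 carrying p53 A138V. Scale runs from DMSO basal to 100 uM tamoxifen as full kill; AC50 from Hill fits.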
# Luciferase inh = qHTS Assay for Inhibitors of Firefly Luciferase; Luciferin 4-monooxygenase (Photinus pyralis), P08659; purified firefly luciferase, luminescence, 8 min; Potency, µM (titrated, usually from 57.1 µM), usual class: inhibitors; 2.2% of 72,000 active; AID 411, 2009; note: nearly all actives have a fitted effect of over 40% in size
#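 Here, luciferase activity is measured as luminescence following an 8 min room-temperature reaction at 10 uM ATP, pH 7.2. Every library sample is titrated.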
# p53ts 39C kill = qHTS Screen for Compounds that Selectively Target Cancer Cells with p53 Mutations: Cytotoxicity of p53ts Cells at the Nonpermissive Temperature | H1299-p53A138V viability at 39C, ATP luminescence, 24 h | Potency, µM (doses to about 46.1 µM), usual class: cytotoxic | 1.5% of 130,000 active | AID 902, 2007; note: nearly all actives have a fitted effect of over 55% in size
# IkB signaling = IkB Signaling | ABC-DLBCL IkBa-CBG/CBR dual luciferase ratio, 4 h; response scale: scaled: untreated 0%, proteasome inhibitor 100% | Potency, µM (titrated, usually from 57.1 µM) | 0.04% of 110,000 active | AID 445, 2006; active = well fitted curve in the direction sought with a large enough effect in the signal ratio, not every such curve was filed as active; inconclusive = small, poorly fitted or top-dose-only effect, or a change in a side signal; the % refers to the signal ratio;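 note: the direction sought is a rising ratio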
#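 Curves were fitted separately to fusion (green), unfused (red) and ratio luminescence, then classed by r2, magnitude and activity. Cells: OCI-Ly3, 4 h compound plus doxycycline at 37C; 10 uM MG-132 defined full response.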
# Numbers stand for hits; . = inactive; ? = inconclusive; / = no result shown; ! = not confirmed by another sample; [ ] = another dose, or the depositor's remark. Unless noted, calls come from the whole dose curve; as a rule, active = well fitted curve in the direction sought with a large enough effect; inconclusive = small, poorly fitted or top-dose-only effect, or another doubt; inactive = no such curve, though single readings can be large; an effect the other way counts as inactive or inconclusive.
SMILES,IMPase cell inh,Imprint erasure,p53ts 32C tox,Luciferase inh,p53ts 39C kill,IkB signaling
COc1ccc(-c2c(C)nn(-c3ccccc3)c2N)cc1,.,/,/,/,/,/
CCOc1ccc(CNC(=O)C2Cc3ccccc3N2C(=O)CC)cc1OC (stereo unspecified),/,.[10.9 µM],.,/,.,.
C[C@H](C(=O)c1ccccc1)[C@@H](c1ccccc1)N1CCOCC1,/,/,.[9.22 µM],.[11.4 µM],.[9.22 µM],.[11.4 µM]
NC(=O)c1c(NC(=O)c2cccs2)sc2c1CCCCCC2,.,.,?,7.94µM,?,.
Cc1ccc(-c2nc(-c3cccnc3)no2)c(C)c1,.,.,?,13µM,?,.
Cc1cc(C)n(-c2ccc(C(=O)Nc3ccc4c(c3)OCCO4)cc2)n1,.,.,?,13µM,?,?
Cc1ccc2c(c1)C(=O)[C@@]1(O)CCN(c3ccccc3)C1=N2,.,.,.,12.6µM,.,.
COc1ccc(-c2cc(C(F)(F)F)nc(SCCC(=O)Nc3cc(C)ccc3O)n2)cc1,.,.[10.9 µM],.,/,10µM,?
O=C(Nc1nc2c(s1)CCCC2)c1ccc(Br)o1,.,.,?,6.31µM,?,?
COc1ccc(-c2ccc(SCC(=O)N3CCOCC3)nn2)cc1,.,.,?,13µM,?,.
O=C(/C=C/c1ccc(Cl)cc1Cl)c1nc2ccccc2[nH]1,.,/,/,/,/,/
CCn1c(SCc2ccccc2Cl)nc(=O)c2c(C(=O)OC)cc(C3CC3)nc21,/,.[10.9 µM],.,/,13µM,?
O=C(Nc1ccc2c(c1)ncn2-c1ccccc1)c1ccco1,.,.,.,13µM,?,?
COc1ccc(N=[N+]([O-])c2ccc(OC)cc2)cc1,/,.,.[1.84 µM],/,16µM,?
Cc1ccccc1NC(=O)c1ccc(Cl)c(S(=O)(=O)N2CCCCCC2)c1,.,.[10.9 µM],?,/,.,?
C(=C\c1ccccc1)/CN1CCN(c2ncnc3c2oc2ccccc23)CC1,.,.,10µM,13µM,13µM,?
CC1=C(\C=C/C(C)=C/C=C\C(C)=C\C(=O)Nc2ccc(O)cc2)C(C)(C)CCC1,/,/,/,.,/,.
O=C(Cn1cnc2onc(-c3ccc(F)cc3)c2c1=O)Nc1ccc(F)c(Cl)c1,/,.[10.9 µM],.,/,13µM,?
NC(CCC(=O)NCS(=O)(=O)O)C(=O)O (stereo unspecified),/,.,/,/,/,/
CC(C(=O)NCc1cccc(Br)c1)n1ncn2cccc2c1=O (stereo unspecified),/,.[10.9 µM],?,/,13µM,?
CCCN(CCC)S(=O)(=O)c1ccc(C(=O)Nc2cccc(-c3nc4ccccc4[nH]3)c2)cc1,/,.[10.9 µM],.,/,.,?
COc1ccc(S(=O)(=O)Nc2cccc(-c3ccc(N4CCCC4)nn3)c2)c(OC)c1,/,.[10.9 µM],.,/,.,.
COc1ccc(CCN2C(=NC(=O)CCC(=O)O)SC3CS(=O)(=O)CC32)cc1OC (stereo unspecified),.,.,.,12.6µM,.,.
N.N.N.N.N.N.N.N.N.N.N.N.N.N.O.O.[Cl-].[Cl-].[Cl-].[Cl-].[Cl-].[Cl-].[Ru].[Ru].[Ru],/,.,/,/,/,/
CCOC(=O)c1cc(-c2ccccc2)n(CCC(=O)Nc2nc3c(C)cccc3s2)c1C,/,.[10.9 µM],.,/,.,.
SMILES,IMPase cell inh,Imprint erasure,p53ts 32C tox,Luciferase inh,p53ts 39C kill,IkB signaling
CC(C)c1ccc(S(=O)(=O)/N=C2/C=C(Sc3ncn[nH]3)C(=O)c3ccccc32)cc1,?,/,/,/,8.9µM,/
O=C(O)c1ccccc1NS(=O)(=O)c1ccccc1F,/,/,.,/,.,/
COc1ccc(-c2cc(C(=O)NCc3ccc(F)cc3)c3c(-c4ccc(F)cc4)[nH]nc3n2)cc1OC,/,.[10.9 µM],?,/,13µM,?
Cn1cnc2cc(NC(=O)c3ccco3)ccc21,.,.,16µM,.,7.9µM,.
COc1ccc(-c2cc([C@H](O)C3CCCCN3)c3ccccc3n2)cc1 (stereo partly specified),/,.[10.9 µM],/,/,/,/
CCc1ccc(NC(=O)Cn2c(=O)n(-c3ccc(OC)cc3)c(=O)c3ccc(C(=O)NCc4ccc(C)cc4)cc32)cc1,/,.[10.9 µM],10µM,/,3.16µM,.
O=C(Nc1ccc(Cl)c(Cl)c1)N1CCC(c2ccccc2)C1 (stereo unspecified),/,.[10.9 µM],?,/,?,?
CCCC(=O)Nc1cc2nn(-c3ccc(OC)cc3)nc2cc1C,.,.[10.9 µM],.,/,.,.
CC(C)(C)OC(=O)[C@H]([C@@H]1N[C@@H](C(=O)O)C(C)(C)S1)N1C(=O)c2ccccc2C1=O,/,/,.[9.22 µM],.[11.4 µM],.[9.22 µM],.[11.4 µM]
CC(=O)c1ccc(NC(=O)c2nc3ccccc3n(C)c2=O)cc1,/,.[10.9 µM],2.51µM,/,2.51µM,.
O=C(CCS(=O)(=O)c1nc(-c2cccs2)cc(C(F)(F)F)n1)Nc1cc(Br)ccc1O,/,.[10.9 µM],?,/,7.9µM,?
Cc1ccc(NC(=O)Cn2c(=O)n(CC(=O)NCCc3ccccc3)c(=O)c3ccccc32)cc1,.,.[10.9 µM],.,/,?,?
CCOC(=O)CCc1c(C)c2cc3c(c(C)c2oc1=O)OCN(CCc1ccccc1OC)C3,/,.[10.9 µM],.,/,.,.
Cc1ccc(S(=O)(=O)Nc2cccc(-c3ccc(N4CCC(C)CC4)nn3)c2)s1,/,.[10.9 µM],13µM,/,4µM,?
COc1ccc(NC(=O)N2CCc3ccccc32)cc1,.,/,/,/,/,/
O=C(Nc1ccc(F)c(Cl)c1)c1cc(S(=O)(=O)N2CCCc3ccccc32)ccc1F,/,.[10.9 µM],.,/,.,.
O=C(Nc1cccc(NC(=O)c2nccc3ccccc23)c1)c1ccco1,.,/,?,13µM,?,.
COC(=O)NC(c1ccco1)[C@@]1(C(=O)OC)CCCC1=O (stereo partly specified),/,/,.[9.22 µM],/,.[9.22 µM],/
COc1ccc2nc(NC(=O)c3cccc(OCc4c(C)noc4C)c3)sc2c1,.,.,?,12.6µM,.,?
O=C(Cn1c(=O)n(Cc2ccc(F)cc2)c(=O)c2sc3ccccc3c21)NCc1ccccc1,/,.[10.9 µM],.,/,.,.
COc1cccc(NS(=O)(=O)c2ccc3[nH]c4c(c3c2)CCCCCC4)c1,/,.[10.9 µM],.,/,20µM,?
CCOC(=O)c1ccc(NC(=O)c2nc(SCc3ccccc3F)ncc2Cl)cc1,/,.[10.9 µM],?,/,.,.
CC12C(=O)OC(=O)C1(C)C1CCC2O1 (stereo unspecified),.,.,.,/,.,/
CCCC(=O)Nc1cccc(NC(=O)c2ccc3c(c2)OCCO3)c1,.,.,?,16µM,?,?
O=C1CCC(=O)N1c1ccccc1-c1ccccc1,.,.,.,.,.,?
COc1ccc(NC(=O)c2c(C)oc3ccc(O)c(CN4CCCCCC4)c23)cc1Cl,/,.[10.9 µM],.,/,13µM,?
